PubChem BioAssay
Calls of active or inactive are those of the source. Unless noted, how the calls were made is not given here.

How the values were obtained:
[1] = tested on: Wnt5a (protein binding on small-molecule microarray); experiment: small molecules binding Wnt5a protein – biophysical, small-molecule microarray, 635/667 nm fluorescence, primary screen (AID 1142); settings: 635 nm fluorescence, higher = more signal;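 further: fluorescence read at 667 nm with signal to noise per printed feature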
[2] = ATP-based viability of Huh7 replicon cells – cell-based, CellTiter-Glo luminescence, basal, 48 h, cytotoxicity control for HCV replication inhibitor project, primary screen (AID 1143); settings: higher = more signal, called active from +8 up or from −8 down;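 further: Huh7 hepatoma cells carrying a hepatitis C replication reporter with no stimulus; test concentration not given here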
[3] = Pseudomonas biofilm growth suppression – PAO1 strain, BacTiter-Glo luminescence, LB-PBS, primary screen (AID 1144); settings: P. aeruginosa PAO1 biofilm, 12 h, higher = more signal
[4] = basal CRE-LacZ reporter activity in PC12 – cell-based, unstimulated, primary screen (AID 1145); settings: no forskolin, luminescence, 4.5 h, higher = more signal, called active from +8 up or from −8 down
[5] = forskolin-driven CRE-LacZ activity in PC12 – cell-based, CRE-LacZ reporter, forskolin-stimulated, primary screen (AID 1146); settings: luminescence, 4.5 h, higher = more signal, called active from +8 up or from −8 down;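 further: PC12 cells with 6xCRE LacZ reporter stimulated by forskolin 10 µM; beta-galactosidase reporter signal reflecting CREB driven transcription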
[6] = target: Streptavidin (Streptomyces avidinii) (UniProt P22629); experiment: compounds binding control protein streptavidin – biophysical, small-molecule microarray, 635/667 nm fluorescence, artefact control for SMM compound annotation, primary screen (AID 1147); settings: higher = more signal;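 further: signal reflects streptavidin binding to arrayed compounds as a control protein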
Sequence of Streptavidin (Streptomyces avidinii) (P22629 whole entry, looked up): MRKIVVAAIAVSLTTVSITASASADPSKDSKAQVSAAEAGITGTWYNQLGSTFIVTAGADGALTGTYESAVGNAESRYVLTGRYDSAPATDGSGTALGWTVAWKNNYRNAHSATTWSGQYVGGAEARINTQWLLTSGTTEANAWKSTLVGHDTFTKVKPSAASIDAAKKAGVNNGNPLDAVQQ

[7] = probe aInhba binding on compound microarray – biochemical, small-molecule microarray, 635/667 nm fluorescence, primary screen (AID 1148); settings: higher = more signal;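 further: score merges 667nm spot fluorescence with signal-to-noise for antibody binding to printed compounds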
Torsin-1A (Homo sapiens) [8] = target: Torsin-1A (Homo sapiens) (UniProt O14656); experiment: TOR1A wild-type binding on microarray – cell lysate, small-molecule microarray, lysate, 635/667 nm, primary screen (AID 1149); settings: COS7 hTOR1A-WT lysate, 635 nm fluorescence, higher = more signal
Sequence of Torsin-1A (Homo sapiens) (O14656 whole entry, looked up): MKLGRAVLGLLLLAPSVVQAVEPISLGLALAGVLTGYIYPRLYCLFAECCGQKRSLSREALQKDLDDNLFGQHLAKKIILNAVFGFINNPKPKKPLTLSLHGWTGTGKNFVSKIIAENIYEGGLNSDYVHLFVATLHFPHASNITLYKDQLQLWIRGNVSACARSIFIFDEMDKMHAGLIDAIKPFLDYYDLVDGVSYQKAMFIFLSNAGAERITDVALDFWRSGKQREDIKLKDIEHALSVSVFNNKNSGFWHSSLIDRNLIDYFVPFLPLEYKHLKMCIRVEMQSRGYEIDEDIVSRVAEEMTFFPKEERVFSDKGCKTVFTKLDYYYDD

Torsin-1A (Homo sapiens) [9] = target: Torsin-1A (Homo sapiens) (UniProt O14656); experiment: torsin A mutant lysate binding on microarrays – cell lysate, small-molecule microarray, COS7 lysate, 635/667 nm fluorescence, primary screen (AID 1150); settings: COS7 hTOR1A mutant lysate, 635 nm fluorescence, higher = more signal;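 further: score pools 667 nm emission and signal to noise measuring lysate protein binding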
[10] = tested on: Sonic hedgehog protein (Shh); experiment: Sonic hedgehog microarray binding compounds – biochemical, small-molecule microarray, 635/667 nm fluorescence, primary screen (AID 1151); settings: 635 nm fluorescence, higher = more signal;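 further: Shh protein binding to compounds spotted on small-molecule microarray slides; score combines spot fluorescence intensity with signal-to-noise across triplicate slides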

Compound | composite z-score [1] | z-score [2] | z-score [3] | z-score [4] | z-score [5] | composite z-score [6] | composite z-score [7] | composite z-score (Torsin-1A (Homo sapiens) [8]) | composite z-score (Torsin-1A (Homo sapiens) [9]) | composite z-score [10]
CC(C)CCC[C@@H](C)[C@H]1CC[C@@]2(C)C3=C(CC[C@]12C)[C@@]1(C)CC[C@H](OC(=O)c2ccc(C(F)(F)F)nc2)C(C)(C)C1CC3 (stereo not given in full) | 0.0419 | -0.878 (inactive) | -0.14 (inactive) | 0.399 (inactive) | -0.121 (inactive) | 0.536 | 0.0411 | 0.379 | 0.347 | 1.04
COc1ccccc1CN1C(=O)c2ccccc2[C@@H](C(=O)NCc2ccccc2)[C@@H]1c1ccc(CO)cc1 | -0.13 | -0.107 (inactive) | 1.29 (inactive) | 0.648 (inactive) | -1.35 (inactive) | -0.515 | -0.176 | 0.408 | 0.48 | 0.496
C#CCN(C/C=C/c1ccccc1)[C@H](CO)c1ccccc1 | 0.325 | -3.79 (inactive) | -0.192 (inactive) | 1.65 (inactive) | -0.121 (inactive) | 0.41 | -0.103 | 0.25 | 0.294 | 0.743
C=CCNC(=O)[C@@H]1[C@H]2C(=O)O[C@H](c3ccccc3)[C@H](c3ccccc3)N2[C@H](c2ccc(OCCO)cc2)[C@@]12C(=O)N(C(=O)OCCOC)c1ccc(C#CCC(C(=O)OC)C(=O)OC)cc12 | 0.486 | -2.47 (inactive) | 0.975 (inactive) | 0.208 (inactive) | -0.208 (inactive) | 0.386 | 0.322 | 0.126 | 0.681 | 1.09
Cc1ccc(S[C@]2(C(=O)O)CC(=O)N(C(C)C)[C@@H]2c2ccc(CO)cc2)cc1 | -0.201 | -2.62 (inactive) | -2.2 (inactive) | -0.206 (inactive) | -0.244 (inactive) | -0.186 | -0.147 | -0.366 | 1.12 | -0.317
[N-]=[N+]=Nc1ccccc1C[C@@]1(C(=O)N2CCCCC2)N=C(c2ccc(OCCCO)cc2)O[C@@H]1c1ccccc1 | 0.46 | -5.13 (inactive) | -0.682 (inactive) | 2.11 (inactive) | -0.0605 (inactive) | 1.23 | 0.298 | 0.417 | 0.36 | 0.131
O=C1C2C=CC(C(O)C=Cc3ccc([N+](=O)[O-])cc3)N(Nc3ccccc3F)C2C(=O)N1c1ccccc1 (stereo not given) | 0.265 | -0.071 (inactive) | 0.0113 (inactive) | -0.424 (inactive) | -0.156 (inactive) | 1.77 | 0.095 | 0.422 | 0.31 | -0.0025
[N-]=[N+]=NCc1ccccc1[C@@H]1OC(c2ccc(OCCCO)cc2)=N[C@]1(CCS(=O)(=O)c1ccccc1)C(=O)N1CCOCC1 | 0.477 | -4.07 (inactive) | -0.344 (inactive) | 1.59 (inactive) | -1.08 (inactive) | 1.5 | 0.351 | 0.796 | 0.947 | -0.149
O=C1C2C=CC(C(O)c3cc(C(F)(F)F)cc(C(F)(F)F)c3)N(Nc3ccccc3)C2C(=O)N1c1ccccc1 (stereo not given) | 0.0943 | -1.01 (inactive) | -1.35 (inactive) | -0.326 (inactive) | 0.501 (inactive) | -0.374 | -0.0136 | 0.702 | 1.18 | -0.857
COCCOC(=O)N1C(=O)[C@@]2(c3cc(C#CC4=CCCCC4)ccc31)[C@H](C(N)=O)[C@H]1C(=O)O[C@H](c3ccccc3)[C@H](c3ccccc3)N1[C@@H]2c1ccc(O)cc1 | 0.838 | -4.06 (inactive) | -1.29 (inactive) | -0.931 (inactive) | -0.438 (inactive) | 1.14 | -0.0736 | 1.03 | 0.931 | 1.08
CCCCN1CC=CC23O[C@@H]4/C=C\CCCOC(=O)C4[C@H]2C(=O)N(CCCCCO)[C@@H]3C1=O (stereo not given in full) | 0.0311 | -0.103 (inactive) | 0.0433 (inactive) | 0.333 (inactive) | -0.391 (inactive) | -1.43 | -0.211 | -0.0808 | 0.777 | -0.695
C=C(CCCC)/C(=C/C[C@@H](OC(C)=O)c1cccc(OCCO)c1)c1cnc2ccccc2c1 | 0.16 | -0.82 (inactive) | -1.07 (inactive) | 1.7 (inactive) | -0.307 (inactive) | 0.0063 | -0.154 | 1.17 | 0.762 | 2.05
C=CC[C@]12N=C(c3ccc(OCCCO)cc3)O[C@H]1c1ccccc1N(CCS(=O)(=O)c1ccccc1)C2=O | 0.382 | -3.24 (inactive) | -0.438 (inactive) | -1.04 (inactive) | -1.87 (inactive) | 1.07 | -0.101 | 0.695 | 0.79 | 1.39
O=C1OCC=C[C@H]2OC34C=CCN(CCN5CCOCC5)C(=O)[C@H]3N(CCO)C(=O)[C@@H]4[C@@H]12 (stereo not given in full) | -0.38 | -0.117 (inactive) | 1.82 (inactive) | 0.459 (inactive) | 0.168 (inactive) | -0.175 | -0.359 | -0.618 | -0.61 | 1.93
CCCCCCCCCCC(O)C1C=CC2C(=O)NC(=O)C2N1Nc1ccc(Cl)cc1Cl (stereo not given) | 0.333 | -1.95 (inactive) | -0.0821 (inactive) | -0.136 (inactive) | -0.407 (inactive) | -0.261 | -0.0131 | -1.76 | 0.0193 | -0.349
